Laboratory results from PubChem BioAssay.
Activity calls are given as the source filed them. Unless noted, the rule behind the calls is not given here.

Key:
[1] = liver-stage malaria parasite load reduction – cell-based, known kinase inhibitor set, luminescence, hepatoma host viability (AID 624392); details: Plasmodium liver stage in hepatoma cells, luciferase luminescence, concentration not given here; liver cell % of control: measured here: host liver cell viability; parasite % of control: stronger effect = lower value;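 note: infected cells incubated roughly two days before readout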
[2] = altered dexamethasone sensitivity, NF-kB reporter, cell-based, luciferase, IL-1B stimulus (AID 624486); details: IL-1B + dexamethasone, luminescence; percent of negative control (+Dex): actives lie on both sides, concentration not given here; z-score: measured here: IL-1B alone, no Dex;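 for percent of negative control (+Dex): 100% = mean signal of vehicle control wells on the plate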
[3] = C. elegans survival during P. aeruginosa infection – whole organism (AID 651566);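 note: tested at 14 µM; sign flipped so higher z means a lower ratio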; details: C. elegans killed by P. aeruginosa, survival ratio
[4] = pro-inflammatory signaling induction in mouse macrophages – cell-based, murine, luminescence (AID 652131); details: murine macrophage pro-inflammatory reporter, stronger effect = higher value
[5] = molecular target: Cellular tumor antigen p53 (Homo sapiens) (UniProt P04637); assay: GFP-p53 level modulators in HPV16+ cells – imaging, known kinase inhibitor set, EGFP/DsRed ratio (AID 1053116); details: GFP-p53 stability, stronger effect = higher value; EGFP object count: measured here: GFP-p53 positive objects count;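 note: cells exposed to compounds for 24 h at 37 °C before reading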
Chain of Cellular tumor antigen p53 (Homo sapiens) (P04637 whole entry, looked up): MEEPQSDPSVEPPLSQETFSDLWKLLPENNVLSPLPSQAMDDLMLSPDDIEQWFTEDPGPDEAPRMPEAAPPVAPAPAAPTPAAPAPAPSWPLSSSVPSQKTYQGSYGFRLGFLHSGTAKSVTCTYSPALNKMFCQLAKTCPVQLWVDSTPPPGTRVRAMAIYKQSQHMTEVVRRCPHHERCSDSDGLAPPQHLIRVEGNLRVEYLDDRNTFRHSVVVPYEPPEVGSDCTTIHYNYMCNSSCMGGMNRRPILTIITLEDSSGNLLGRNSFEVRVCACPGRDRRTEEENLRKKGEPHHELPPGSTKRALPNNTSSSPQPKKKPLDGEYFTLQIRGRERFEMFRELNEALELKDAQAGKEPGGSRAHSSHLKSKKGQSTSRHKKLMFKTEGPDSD

[6] = inducers of IRF3 signaling, differentiated THP-1 – cell-based, PMA-stimulated THP-1, luminescence (AID 1053176); details: PMA-differentiated THP-1, IRF3 reporter luminescence; stronger effect = higher value
[7] = MELAS cybrid and Rieske KO viability enhancers – cell-based, MELAS cybrids, Rieske KO mouse fibroblasts, CellTiter-Glo, primary screen (AID 1508586;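 active = mean z-score across replicates of 1.96 or higher in either the MELAS or the Rieske mutant cell line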;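 note: z relative to plate mean and SD of compound and empty wells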); details: low glucose
[8] = MELAS cybrid survival, CellTiter-Glo 48 h, stronger effect = higher value
[9] = Rieske KO mouse fibroblast survival, CellTiter-Glo 72 h

SMILES	liver cell % of control [1] [%]	parasite % of control [1]	percent of negative control (+Dex) [2]	z-score [2]	z-score [3]	z-score [4]	EGFP object count [5]	EGFP/DsRed ratio [5]	fraction signal [6]	z-score [7, 8]	z-score [7, 9]
COc1cccc(/C=N/Nc2ncnc3c2cnn3-c2cccc(OC)c2)c1	96.7	107% (inactive)	91.5% (inactive)	-0.3	-0.385 (inactive)	0.307 (inactive)	9	0.222 (inactive)	0.0045 (inactive)	0.209 (inactive)	-0.582
O=S1CCN(Cc2ccc(-c3ccc4ncnc(Nc5ccc(OCc6ccccc6)c(F)c5)c4c3)o2)CC1	81.6	112% (inactive)	77.5% (inactive)	-1.04	-0.505 (inactive)	0.693 (inactive)	2.5	0.0418 (inactive)	0.012 (inactive)	-0.335 (inactive)	-0.276
CNC(=O)c1cccc(C#Cc2cncnc2Nc2ccc(OCc3cccc(F)c3)c(Cl)c2)c1	105	143% (inactive)	78% (inactive)	-0.47	0.59 (inactive)	-0.769 (inactive)	1	0.0111 (inactive)	0.003 (inactive)	-1.16 (inactive)	-0.232
CN1CCC(n2cnc(-c3ccc(F)cc3)c2-c2ccnc(NCCO)n2)CC1	86.8	138% (inactive)	102% (inactive)	1.04	0.4 (inactive)	0.387 (inactive)	3.5	0.139 (inactive)	-0.0015 (inactive)	-0.289 (inactive)	-0.297
Nc1nc(-c2ccc(F)cc2)c(-c2ccc3ncccc3n2)s1	158	131% (inactive)	85.5% (inactive)	0.965	-0.035 (inactive)	-0.162 (inactive)	6	0.152 (inactive)	-0.002 (inactive)	0.38 (inactive)	0.128
Cc1nnc(-c2ccc(C)c(-c3ccc(C(=O)Nc4cccc(C#N)c4)cc3)c2)o1	117	154% (inactive)	100% (inactive)	0.575	-0.18 (inactive)	-0.619 (inactive)	1.5	0.0236 (inactive)	-0.004 (inactive)	-0.755 (inactive)	-0.283
NC(=O)c1cccc(Nc2nccc(Nc3cccc(F)c3)n2)c1	116	398% (inactive)	208% (active)	8.4	1.67 (inactive)	0.244 (inactive)	2	0.0178 (inactive)	0.002 (inactive)	-0.778 (inactive)	-0.359
COC(=O)Nc1nc2ccc(Oc3ccc(NC(=O)Nc4cccc(Cl)c4)cc3)cc2[nH]1	81.3	298% (inactive)	122% (inactive)	1.3	1.51 (inactive)	0.651 (inactive)	79.5	1.2 (inactive)	-0.0045 (inactive)	-0.179 (inactive)	-0.521
CC1=C(C(=O)Nc2ccc3n[nH]c(C)c3c2)C(c2ccc(C(F)(F)F)cc2)CC(=O)N1 (stereo not given)	99.2	202% (inactive)	82.5% (inactive)	-1.14	0.355 (inactive)	-0.104 (inactive)	2.5	0.0851 (inactive)	-0.006 (inactive)	-0.0625 (inactive)	-0.632
CCS(=O)(=O)c1ccc(OC)c(Nc2ncc(-c3cccc(-c4ccccc4F)c3)o2)c1	111	98.4% (inactive)	88% (inactive)	0.785	-0.07 (inactive)	-0.851 (inactive)	3.5	0.511 (inactive)	0.0015 (inactive)	2.02 (active)	-0.444
O=C1NC(=O)C(c2cccc(Cl)c2)=C1Nc1ccc(O)c(Cl)c1	112	102% (inactive)	93% (inactive)	0.42	-0.775 (inactive)	0.127 (inactive)	5	0.0621 (inactive)	-0.0075 (inactive)	-1.05 (inactive)	-0.373
N#Cc1c(NC(=O)c2ccc(F)cc2)sc2c1CCCC2	159	137% (inactive)	246% (active)	14.3	-0.855 (inactive)	3.47 (inactive)	6	0.0854 (inactive)	-0.006 (inactive)	-0.073 (inactive)	0.00203
Cc1cccc(C2NNCC2c2ccc3ncccc3n2)n1 (stereo not given)	89.8	104% (inactive)	58.5% (inactive)	-3.81	0.465 (inactive)	0.276 (inactive)	4	0.132 (inactive)	0.0035 (inactive)	0.0567 (inactive)	-0.176
CN1CCC(C(=O)NC2NNC3NNC(c4ccccc4)CC32)CC1 (stereo not given)	89.8	66% (inactive)	90.5% (inactive)	-0.385	-0.44 (inactive)	3.5 (inactive)	24	0.259 (inactive)	-0.0035 (inactive)	-0.114 (inactive)	-0.215
CS(=O)(=O)CCNCc1cc(-c2cc3c(Nc4ccc(OCc5cccc(F)c5)c(Cl)c4)ncnc3s2)cs1	91.2	132% (inactive)	79.5% (inactive)	-0.645	0.375 (inactive)	0.207 (inactive)	4.5	0.11 (inactive)	-0.0035 (inactive)	-0.394 (inactive)	-0.666
